Measurements as given in the supplement of paper PMC12632987.
Over roughly 1,800 sequences, “median log2 fold change of GCK-ALFA target abundance (FLAG IP / Myc IP barcode read proportion)” has its median near 0.14; the lowest 2% begin near -0.84. Many of the other results were omitted from the sample, so the lowest values are more common in it than they were.

T1: TRAF2, Q12933
T1 chain: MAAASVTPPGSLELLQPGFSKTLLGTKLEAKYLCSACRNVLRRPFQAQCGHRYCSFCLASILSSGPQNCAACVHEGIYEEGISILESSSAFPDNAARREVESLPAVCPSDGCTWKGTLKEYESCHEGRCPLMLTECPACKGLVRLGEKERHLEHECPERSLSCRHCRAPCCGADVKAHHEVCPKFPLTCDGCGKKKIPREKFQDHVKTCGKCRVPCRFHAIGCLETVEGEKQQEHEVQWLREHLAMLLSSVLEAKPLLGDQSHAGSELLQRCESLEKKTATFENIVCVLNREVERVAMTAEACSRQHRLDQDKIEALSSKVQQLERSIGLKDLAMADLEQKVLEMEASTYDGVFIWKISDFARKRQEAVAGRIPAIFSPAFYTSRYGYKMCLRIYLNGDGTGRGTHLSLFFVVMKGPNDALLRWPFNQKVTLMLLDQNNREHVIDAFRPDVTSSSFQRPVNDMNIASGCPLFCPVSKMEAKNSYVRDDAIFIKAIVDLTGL

B1: traf2_out_20_3_2107 (protein)
chain: KELEEELEKELEEAIKLLEEAAKLADEETAKRLEELRKRVEASRELPYTDRLVALSEVRREVLALAQEAEAAGKEELAKVLEEAADELNKAMNLLMKIIE
B2: traf2_out_15_48_1346 (protein)
chain: DIEKEQKIASEIADDSDKLKDKVAKELEELQKKANPEEAAILDELIAAIRSGASLRTVRGLLLQAQPKFSPETAAKLKALAEEIDELIRENSKRYNEVLK
B3: traf2_out_18_117_1795 (protein)
chain: SEREEIIEELEELAERLGKAASELGKAVLDNWEKLTPEEKSEAMDVLADLSAVRRRAQELIHKIKTENIPVEEARKELEELKKEAEAALAAAEAKIARIK
B4: traf2_out_9_108_2595 (protein)
chain: MTEEEKEEETYEKILKLAKDFLERYDVSEELRADMEAAIEQAEKLRKEGEKRTANILIAISTARVAYEIGEEAVKDFLAELKKIDERSYNAAKRMVKLLK
B5: traf2_out_13_95_1087 (protein)
chain: SAETNAKINEIADKMMEKIEAILDKLSEEVADDPELKAEVEAAKELAITRGVNEAIHKLRELSKAHPEYKEKLDKAIDEIEKVKREASKEISKLLKEEKE
B6: traf2_out_6_3_2532 (protein)
chain: SHMSLLKDAKTVLENMGITTIEELKALVKAEVNAIKKLISRKDVDEADLAGARSVVALSRAMVEVAKETLPDFTEEDYEELNKLLEETEKLIKEREEKLK
B7: traf2_out_17_178_1748 (protein)
chain: NEEELKKIINEKNNEIADIAEKLAEEILKLAKEDPSISPETLALIEEARRNGSHNTAVALFLEASKNEETKKKVEELHKKASEEMNKLAKEREEAIEKYK
B8: traf2_out_11_104_639 (protein)
chain: LTREQAREFNDFAMAKEDEARAVAAELAAALEAAGETAAAARVRAALAHPGAGISTFRNLLEDLLPTLSPAAAAQARAAIARLAALQREVSAKLNELEAK
B9: traf2_out_6_156_2377 (protein)
chain: TKEEILKKAKEKIEKEIKKLAEASEEKKIKYISEIAGAVYKALQALREAGASVEEIKKAVEELKKVAEEEAKKAGLPEDTINLLLSSINAVGEVALREAE
B10: traf2_out_17_178_1665 (protein)
chain: TKEEERKKISELTDKLIDLAEAAADRALALAEREGDLSPEELAALREARRRGSATDVRALMRRWIPRLRSAAELGALLEEFEAEYRKLSKEIAEAYEKYE
B11: traf2_out_11_155_731 (protein)
chain: EKKEKARREIVDFAIEQGDELEAFVEALIKEVEKEDPELAKELRAVFEEHRKYSARSAALAAIDVLRKHGYEERAEELEKKIEEANKKASEFIKKIEEEL
B12: traf2_out_20_38_2042 (protein)
chain: EEEEKEEEQIELDVEIANEALDEVEERFAKWRAEGLSLEEIAERVKEEIRKAFKEAGLEEKLPEYLEQIDLVRDSPDAERLLERILARALALVRRKKREK
B13: traf2_out_20_38_2026 (protein)
chain: SMEEEEEKKLEELIKVAQEAYDEAEKKIEELKKEGKSIEEIAEIAKEEIERILSEEGLEEEKEELIEEVDLVLDSPDAERLIARILARAVALAHQKRLEK
B14: traf2_out_20_38_2028 (protein)
chain: SEEEEEKKRLEELIKVANEAYDKAEKKIAKLKAEGKTIEEIAEEAKEEVERILSEVGLEEEREELIEDIDRVLDSPDAERLIARILARAVALAYQKELQK
B15: traf2_out_5_189_2315 (protein)
chain: SAREEEQKALNEKAKEIGKEVTKLINEMKKEGKSWEEIAEKMLEKMKTLPVDDAALYSGIFYSIMLGEAIANNDEKLKEIAEKFREKAKELIKEKEKKEA
B16: traf2_out_17_162_1608 (protein)
chain: MELEEKLKKLKELLEELEKKLKRLEEKLKNIEKLSKEELSDLLVEASEARRKALEALEEIKKLKEKLDKEEYEKLSKRFEEIAEKFQRIANKFYKELEKK
B17: traf2_out_3_89_2292 (protein)
chain: SEERERKIRLARERAERYARGFEKSARRVAKEMLKEGYSLETLRGVLEAARTALVEVFREELRELGLSEEDIRELVEELERRLREIVEKVLEEAEKKRKE
B18: traf2_out_20_3_2164 (protein)
chain: SELEKKLEEELERALKLLKKAAELSDEETKKKLKELIERLKESRSLSPSDRLVVVSEVRREVLLLAQKAKAEGKEELAKLLEEAAEELNRAMQLLYEIIE
B19: traf2_out_13_95_1191 (protein)
chain: EEEKRKKYAERTNAIADELLDHADAKIAELEAATGDPELGAELRRVLDRGGVSALIHRIRELAKEDPAYREAYEAAAAELEAKRREAGRRVAEAEKEIEA
B20: traf2_out_17_162_1521 (protein)
chain: SPLEAELKALEAELEALKKKLEELKKKLENLDKMSKEELTDLLVEASEARRKALELAERLKRLKPLIGEERAGALIAEAEAIAEELQKIANKIYKKLEEK
B21: traf2_out_17_162_1578 (protein)
chain: EELKKELEELKKKLEELKKKLKEFEKKLPELPKMSYEELTDLLVEVSELKREARELAEKLEELGKKLGEEEIKKLVEEAKEIAEKLQKIANKIYKEIEKK
B22: traf2_out_20_3_2068 (protein)
chain: EELEKELEEALEKALALLKKAAALADPETAAELDALIKELKASKELSVSDRLVAVSAVRRRVLRLAEEAEAAGDAELAAVLNKAADALNRAAQLLYQILQ
B23: traf2_out_15_48_1358 (protein)
chain: STEALRETARKVADLIDATLDEVAKELKALLPKAKPEVKPILEEAIRVASTHRSINDTIALLEEAIKKSDPELAKELQELRDRLLATQKEASKLINETEK
B24: traf2_out_17_162_1493 (protein)
chain: SELEEKKKKLEKELKELKKKLKELEKKLENIEKLSKEELTDLLVEASELKRKARQLAEEYKKLLKKTGDKELEKLIKEAEELAERAQKIANKIYKEIEKK
B25: traf2_out_20_3_2136 (protein)
chain: SELEEELKKELEKAKKLLEKAAALADKETAAKLKALIKRLEASEELSPEDRLVEFSEIRREVLELALAAEAAGKAELAKLLNEAADALNKAMNLLMKIIE
B26: traf2_out_8_15_2548 (protein)
chain: SIKEAAEKDIARLKALSDGDKESLINTLLGMAKGELRLAKIYKEEGRKEEALRTLEYARIYAEAALELAKEIGSPRLEEIKKEVEELEKEIEELRKEIEA
B27: traf2_out_20_3_2212 (protein)
chain: EELRKKVEEELEKIRELLEKAKPRLPEEDYARLKELLERAEEALKEDPSDALVELSELKALLLRLSQEARAAGDEELAALLDEAADAANKAANLVYKILE
B28: traf2_out_20_38_2001 (protein)
chain: SAEEEEEEKLKKIIDVANEAYDEASKEIEELKAAGKSVEEIAEIVRAKVRELLTAAGLEEELEELLADIDRALSSPNALRLFARIRARAVALVKQKELNE
B29: traf2_out_1_27_1004 (protein)
chain: STEEERELLRRANREIGRASPEERVEVIVRALEEALARGLESPEHIAVVLILSLGEEEERRRAIEAAEEVLRAAGVSEEAIERMRRRVESGWARLDKLLA

Molecular target: T1, TRAF2, Q12933
Experiment: median log2 fold change of GCK-ALFA target abundance (FLAG IP / Myc IP barcode read proportion) (log2 ratio); each designed protein is fused to an ALFA-tag nanobody in HEK293 cells to bring the named protein to FLAG-tagged glucokinase (GCK); Myc marks an untargeted standard; higher = target protein stabilised (more abundant)
Settings: target protein: 3xFLAG-MCP-GCK-ALFA reporter; HEK293 landing pad (RPLP)
Summary of the method: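 The readout is target abundance, the per-binder median log2 ratio of FLAG to Myc barcode read proportions. It came from HEK293 landing-pad cells carrying a recombined ALFA-nanobody-fused binder library, induced with 2 μg mL^−1 doxycycline and transfected with a plasmid for a FLAG-tagged target and a Myc-tagged standard. After 48 h, lysates were immunoprecipitated with anti-FLAG and anti-Myc, and circular RNA barcodes were reverse transcribed, amplified and sequenced. Each barcode needed a proportion of at least 10^−7 in both replicates and each binder at least 3 barcodes per replicate, a pseudocount of 10^−6 was added, and the replicates were pooled.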

Binder | median log2 fold change
B1 | 0.327
B2 | 0.203
B3 | 0.171
B4 | -0.632
B5 | 0.249
B6 | -1.3
B7 | 0.486
B8 | 0.214
B9 | 0.122
B10 | 0.057
B11 | 0.0471
B12 | -0.0369
B13 | -0.0149
B14 | -0.966
B15 | 0.387
B16 | -0.073
B17 | -1.24
B18 | -0.157
B19 | 0.242
B20 | 0.311
B21 | 0.34
B22 | -0.0614
B23 | 0.33
B24 | 0.47
B25 | 0.345
B26 | 0.203
B27 | -0.0318
B28 | -1.24
B29 | 0.0667
